Reference: PubChem BioAssay (NCATS)
Inconclusive results are not listed. Calls of active or inactive are those of the source. The call rests on the fitted dose curve; in most records, active means well fitted curve in the direction sought with a large enough effect; inconclusive means small, poorly fitted or top-dose-only effect, or another doubt; inactive means no such curve, though single readings can be large; an effect the other way counts as inactive or inconclusive.

Assays:
[1] = Quantitative High-Throughput drug screen in 47 multiple myeloma cell lines against the NCATS MIPE library collection: AMO1_DSMZ cell viability assay (AID 1918927; further: nearly all actives have a fitted effect of over 30% in size; further: potency means the concentration at half of the fitted maximal effect); details: AMO1 myeloma cells viability, CellTiter-Glo ATP luminescence, 48 h; series mostly up to 45.8 µM
Method in brief: (§1)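 Approved and investigational drugs from MIPE 4.0 were added by pin tool to 500 cells per well. After 48 hours at 37C, ATP-based CellTiter-Glo luminescence indicated remaining viability.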

[2] = Quantitative High-Throughput drug screen in 47 multiple myeloma cell lines against the NCATS MIPE library collection: ARP1_JJKsccF8 cell viability assay (AID 1918928; further: nearly all actives have a fitted effect of over 40% in size; further: potency means the concentration at half of the fitted maximal effect); details: ARP1 myeloma cells viability, CellTiter-Glo ATP, 48 h; series mostly up to 45.8 µM
Method in brief: (§2)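 Here, 48 h treatment with MIPE 4.0 agents at 37 °C preceded an ATP luminescence read. Plating density was 500 cells per well.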

[3] = Quantitative High-Throughput drug screen in 47 multiple myeloma cell lines against the NCATS MIPE library collection: Karpas620_DSMZ cell viability assay (AID 1918959); details: Karpas620 myeloma viability, CellTiter-Glo ATP luminescence, 48 h; series mostly up to 45.8 µM; further: nearly all actives have a fitted effect of over 30% in size; further: potency means the concentration at half of the fitted maximal effect
Method in brief: (§3)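 Luminescent ATP measurement with CellTiter-Glo gives viability, scaled between DMSO-only wells (100%) and media-only wells (0%). Cells, 500 per well, faced library compounds for 48 hours at 37C.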

[4] = Quantitative High-Throughput drug screen in 47 multiple myeloma cell lines against the NCATS MIPE library collection: KMM1_JCRB cell viability assay (AID 1918960); details: KMM1 myeloma viability, CellTiter-Glo ATP luminescence, 48 h; series mostly up to 45.8 µM; further: nearly all actives have a fitted effect of over 30% in size; further: potency means the concentration at half of the fitted maximal effect
Method in brief: as §2

[5] = Quantitative High-Throughput drug screen in 47 multiple myeloma cell lines against the NCATS MIPE library collection: JIM1_ECACC cell viability assay (AID 1918964; further: potency means the concentration at half of the fitted maximal effect); details: JIM1 myeloma viability, CellTiter-Glo ATP luminescence, 48 h; series mostly up to 45.8 µM
Method in brief: as §1

[6] = Quantitative High-Throughput drug screen in 47 multiple myeloma cell lines against the NCATS MIPE library collection: H1112_PLB cell viability assay (AID 1918967; further: nearly all actives have a fitted effect of over 30% in size; further: potency means the concentration at half of the fitted maximal effect); details: H1112 myeloma cells viability, ATP luminescence, 48 h; series mostly up to 45.8 µM
Method in brief: as §1

[7] = Quantitative High-Throughput drug screen in 47 multiple myeloma cell lines against the NCATS MIPE library collection: KMS27_JCRB cell viability assay (AID 1918970); details: KMS27 myeloma cells, CellTiter-Glo ATP viability, 48 h; series mostly up to 45.8 µM; further: nearly all actives have a fitted effect of over 30% in size; further: potency means the concentration at half of the fitted maximal effect
Method in brief: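 ATP-based viability (CellTiter-Glo luminescence) is measured in cells treated 48 h with approved and investigational drugs at 37 °C. Controls are DMSO-only wells for full viability and media-only wells for none.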

[8] = Quantitative High-Throughput drug screen in 47 multiple myeloma cell lines against the NCATS MIPE library collection: KMS12BM_JCRB cell viability assay (AID 1918971); details: KMS12BM myeloma viability, CellTiter-Glo ATP, 48 h; series mostly up to 45.8 µM; further: nearly all actives have a fitted effect of over 35% in size; further: potency means the concentration at half of the fitted maximal effect
Method in brief: (§4)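 Inhibition of cell viability is measured here. Each line was plated at 500 cells per well, treated with MIPE 4.0 drugs, kept 48 hours at 37C, then assayed for ATP content by CellTiter-Glo luminescence.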

[9] = Quantitative High-Throughput drug screen in 47 multiple myeloma cell lines against the NCATS MIPE library collection: KMS12PE_JCRB cell viability assay (AID 1918972); details: KMS12PE myeloma viability, CellTiter-Glo ATP, 48 h; series mostly up to 45.8 µM; further: nearly all actives have a fitted effect of over 30% in size; further: potency means the concentration at half of the fitted maximal effect
Method in brief: (§5)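 Steps: seed 500 cells per well; pin-transfer MIPE 4.0 library; incubate 48 h at 37C, 5% CO2, humidified; add CellTiter-Glo, 5 min room temperature; read luminescence.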

[10] = Quantitative High-Throughput drug screen in 47 multiple myeloma cell lines against the NCATS MIPE library collection: EJM_DSMZ cell viability assay (AID 1918926; further: nearly all actives have a fitted effect of over 30% in size); details: EJM myeloma cell viability, CellTiter-Glo ATP, 48 h; series mostly up to 45.8 µM
Method in brief: as §1

[11] = Quantitative High-Throughput drug screen in 47 multiple myeloma cell lines against the NCATS MIPE library collection: Karpas417_ECACC cell viability assay (AID 1918961); details: Karpas417 myeloma viability, CellTiter-Glo ATP luminescence, 48 h; viability (% of DMSO): at 45.8 µM (top of the series) unless noted; further: potency means the concentration at half of the fitted maximal effect
Method in brief: as §5

[12] = Quantitative High-Throughput drug screen in 47 multiple myeloma cell lines against the NCATS MIPE library collection: ARD_JJKsccE7 cell viability assay (AID 1918929; further: potency means the concentration at half of the fitted maximal effect); details: ARD myeloma cell line viability, CellTiter-Glo, 48 h; series mostly up to 45.8 µM
Method in brief: as §1

[13] = Quantitative High-Throughput drug screen in 47 multiple myeloma cell lines against the NCATS MIPE library collection: KHM11_PLB cell viability assay (AID 1918962); details: KHM11 myeloma cell viability, CellTiter-Glo ATP luminescence, 48 h; series mostly up to 45.8 µM; further: potency means the concentration at half of the fitted maximal effect; nearly all actives have a fitted effect of over 35% in size
Method in brief: as §3

[14] = Quantitative High-Throughput drug screen in 47 multiple myeloma cell lines against the NCATS MIPE library collection: INA6_PLB cell viability assay (AID 1918965; further: nearly all actives have a fitted effect of over 55% in size; further: potency means the concentration at half of the fitted maximal effect); details: INA6 myeloma viability, CellTiter-Glo ATP luminescence, 48 h; series mostly up to 45.8 µM
Method in brief: as §5

[15] = Quantitative High-Throughput drug screen in 47 multiple myeloma cell lines against the NCATS MIPE library collection: KMS20_JCRB cell viability assay (AID 1918973); details: CellTiter-Glo ATP, 48 h; series mostly up to 45.8 µM; further: nearly all actives have a fitted effect of over 45% in size; further: potency means the concentration at half of the fitted maximal effect
Method in brief: as §1

[16] = Quantitative High-Throughput drug screen in 47 multiple myeloma cell lines against the NCATS MIPE library collection: KMS21BM_JCRB cell viability assay (AID 1918974); details: ATP luminescence, 48 h; viability: at 45.8 µM (top of the series) unless noted; further: potency means the concentration at half of the fitted maximal effect
Method in brief: as §1

[17] = Quantitative High-Throughput drug screen in 47 multiple myeloma cell lines against the NCATS MIPE library collection: JIM3_ECACC cell viability assay (AID 1918963; further: nearly all actives have a fitted effect of over 35% in size; further: potency means the concentration at half of the fitted maximal effect); details: JIM3 myeloma viability, CellTiter-Glo ATP, 48 h; series mostly up to 45.8 µM
Method in brief: as §3

[18] = Quantitative High-Throughput drug screen in 47 multiple myeloma cell lines against the NCATS MIPE library collection: JJN3_DSMZ cell viability assay (AID 1918966; further: nearly all actives have a fitted effect of over 50% in size; further: potency means the concentration at half of the fitted maximal effect); details: JJN3 myeloma cells viability, CellTiter-Glo ATP, 48 h; series mostly up to 45.8 µM
Method in brief: as §1

[19] = Quantitative High-Throughput drug screen in 47 multiple myeloma cell lines against the NCATS MIPE library collection: Karpas25_ECACC cell viability assay (AID 1918968; further: nearly all actives have a fitted effect of over 35% in size; further: potency means the concentration at half of the fitted maximal effect); details: Karpas25 myeloma viability, CellTiter-Glo ATP, 48 h; series mostly up to 45.8 µM
Method in brief: as §1

[20] = Quantitative High-Throughput drug screen in 47 multiple myeloma cell lines against the NCATS MIPE library collection: KMS26_JCRB cell viability assay (AID 1918975); details: KMS26 myeloma cells viability, CellTiter-Glo ATP, 48 h; series mostly up to 45.8 µM; further: nearly all actives have a fitted effect of over 45% in size; further: potency means the concentration at half of the fitted maximal effect
Method in brief: as §4

Measured: Potency

Cc1ccnc(NS(=O)(=O)c2ccc(NC(=O)Nc3ccc(S(=O)(=O)Nc4nccc(C)n4)cc3)cc2)n1
inactive: [2] | [6]
active: [1] 14.8 µM | [3] 16.6 µM | [4] 14.8 µM | [5] 16.6 µM | [7] 20.9 µM | [8] 6.62 µM | [9] 20.9 µM

OC[C@H](Cc1ccccc1)Nc1nc(Oc2ccc3c(c2)CCC3)nc2c1ncn2Cc1ccc(-c2ccccc2)cc1
inactive: [10] | [11] | [5] | [9]

CCN(c1ccccc1)c1cc(NC)[n+](C)c(C)n1
active: [1] 0.743 µM | [2] 23.5 µM | [12] 13.2 µM | [13] 0.235 µM | [7] 6.62 µM | [8] 14.8 µM | [16] 0.372 µM
inactive: [3] | [4] | [5] | [14] | [6] | [15]

Cc1cc(SCc2sc(-c3ccc(C(F)(F)F)cc3)nc2C)ccc1OCC(=O)O
inactive: [1] | [2] | [3] | [4] | [6] | [7]
active: [17] 18.7 µM | [14] 18.7 µM

CC1(C)SCCN(S(=O)(=O)c2ccc(OCC#CCO)cc2)[C@@H]1C(=O)NO
inactive: [12] | [3] | [17] | [18] | [6] | [7]
active: [1] 2.64 µM | [2] 2.35 µM

OC(CCN1CCCCC1)(c1ccccc1)C1CC2C=CC1C2 (stereo unspecified)
inactive: [1] | [2] | [3] | [4] | [11] | [5] | [6] | [19] | [7] | [9] | [20]

CNC[C@H](O)c1cccc(O)c1
inactive: [1] | [2] | [12] | [14] | [6] | [7] | [9]
active: [4] 5.26 µM | [19] 4.69 µM

Clc1cccc(Cl)c1NC1=NCCN1
inactive: [1] | [2] | [3] | [4] | [17] | [6] | [19] | [7] | [9] | [15]

CCOC(=O)C1=C[C@]2(CC)CCCN3CCc4c(n1c1ccccc41)[C@@H]32
active: [1] 16.6 µM | [2] 20.9 µM | [3] 23.5 µM | [4] 20.9 µM | [13] 9.35 µM | [17] 11.8 µM | [5] 11.8 µM | [14] 8.33 µM | [18] 18.7 µM | [6] 11.8 µM | [19] 9.35 µM | [7] 23.5 µM | [8] 14.8 µM | [9] 10.5 µM | [15] 5.9 µM

CCOc1cc(N2CCC(O)CC2)ccc1Nc1ncc2c(n1)N(C)c1ccccc1C(=O)N2C
active: [1] 1.32 µM | [2] 10.5 µM | [3] 0.332 µM | [4] 1.18 µM | [17] 8.33 µM | [14] 2.64 µM | [19] 9.35 µM | [7] 0.187 µM | [8] 11.8 µM | [9] 1.05 µM | [16] 0.526 µM | [20] 4.18 µM

O=S(=O)(N=Cc1c(O)ccc2ccccc12)c1cccs1
active: [17] 3.32 µM | [14] 2.64 µM | [6] 16.6 µM | [19] 1.05 µM | [15] 0.833 µM
inactive: [10] | [5] | [8]

COc1ccc(-c2ccc3c(N4CCOCC4)nc(N4C[C@@H](C)O[C@@H](C)C4)nc3n2)cc1CO
active: [1] 1.32 µM | [2] 0.264 µM | [3] 1.05 µM | [4] 0.209 µM | [11] 0.148 µM | [5] 0.0332 µM | [14] 5.9 µM | [18] 1.87 µM | [19] 0.743 µM | [7] 0.187 µM | [8] 0.0833 µM | [9] 2.35 µM | [15] 0.235 µM | [16] 0.833 µM
